The results in this text go back to PubChem BioAssay (NCATS).

For assay [1], the target named is Lysosomal acid glucosylceramidase (Homo sapiens) (UniProt P04062). In words: Glucocerebrosidase-p2 (AID 348; in the data active = potency below about 10 µM; note: potency is the fitted concentration of half-maximal effect). The settings on record: purified GBA, blue fluorogenic substrate, 40 min. A digest of the protocol: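 Normal human glucocerebrosidase (0.2 nM) with blue fluorogenic substrate (80 uM final) in citrate/phosphate pH 5.9 with 10mM sodium taurocholate, 0.01% tween-20; 40 min RT, NaOH/glycine stop; fluorescence Ex 365/Em 440; AC50 from a titration from 0.6 nM upwards.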
Chain of Lysosomal acid glucosylceramidase (Homo sapiens) (P04062 whole entry, looked up): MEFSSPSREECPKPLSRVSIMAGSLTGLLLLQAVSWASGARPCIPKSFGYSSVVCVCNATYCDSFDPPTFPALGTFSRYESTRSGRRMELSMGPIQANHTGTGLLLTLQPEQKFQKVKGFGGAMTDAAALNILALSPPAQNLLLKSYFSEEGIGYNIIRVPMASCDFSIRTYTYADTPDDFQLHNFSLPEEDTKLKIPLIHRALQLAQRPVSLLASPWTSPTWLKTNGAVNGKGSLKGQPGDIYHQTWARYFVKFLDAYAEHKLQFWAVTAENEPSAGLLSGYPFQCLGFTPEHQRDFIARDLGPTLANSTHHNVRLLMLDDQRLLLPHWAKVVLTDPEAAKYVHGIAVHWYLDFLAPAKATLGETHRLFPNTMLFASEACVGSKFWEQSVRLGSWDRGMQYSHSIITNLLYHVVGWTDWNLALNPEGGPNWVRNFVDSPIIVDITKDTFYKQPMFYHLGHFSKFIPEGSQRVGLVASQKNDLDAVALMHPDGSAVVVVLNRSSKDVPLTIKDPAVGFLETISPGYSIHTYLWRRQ

Assay [2] in a line: AP1 Signaling Pathway (AID 357).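 Note: ME-180 reporter cells stimulated with EGF at its EC50 level; % is set by controls: 0 for no effect and ±100 for the full control effect.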 The settings on record: ME-180 AP-1-bla reporter, EGF-induced, beta-lactamase ratio, 5 h; at 7.69 µM (top of the series) unless noted. A digest of the protocol: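 A ratiometric CCF4 readout (405 nm excitation; 460 and 530 nm emission) quantified AP-1-driven beta-lactamase in ME-180 cells after 5 h with compound and EC50 EGF; AC50 values were derived for activators and inhibitors.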

Assay [3] deals with Cytochrome P450 1A2 (Homo sapiens) (UniProt P05177). Description: p450-cyp1a2 (AID 410; calls by dose curve; note: potency is the fitted concentration of half-maximal effect). The settings on record: recombinant CYP1A2, luciferin-ME demethylation, luminescence; series mostly up to 11.4 µM. The essentials:
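Luminescent demethylation readout: Luciferin-ME (100uM, equal to Km) turned over by 20nM CYP1A2 for 60 min at room temperature after NADPH regeneration addition, following 10 min compound preincubation. Normalization used 57 uM furafylline as full inhibition.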

Assay [4] can be described thus: NFAT Signaling Pathway (AID 444).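 Note: carbachol stimulus at about its EC50 of 1 µM final; % is set by controls: 0 for no effect and ±100 for the full control effect.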 The settings on record: Jurkat NFAT-bla M1, carbachol, beta-lactamase ratio, 5 h; at 7.69 µM (top of the series) unless noted. The essentials:
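Jurkat cells carrying an NFAT-driven β-lactamase reporter and co-transfected muscarinic M1 receptor were treated with compound plus carbachol (1 uM final, an EC50 level) for 5 h at 37 °C. CCF4 loading followed for 1 h at RT; 460/530 nm ratio gave %activity.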

A short description of assay [5]: Stat Signaling Pathway (AID 446).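 Note: ME-180 cervical cancer cells given 40 pM IL-6 alongside compound; SIE-controlled beta-lactamase reporter measured as 460/530 nm FRET emission ratio; % is set by controls: 0 for no effect and ±100 for the full control effect.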 The settings on record: ME-180 SIE beta-lactamase reporter, IL-6 stimulated, 5 h; at 7.69 µM (top of the series) unless noted. The essentials:
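Normalization used AC90 stimulation (300 pM IL-6) and AC90 inhibition (125 nM pan-JAK inhibitor at 40 pM IL-6). The underlying signal is SIE-driven beta-lactamase in ME-180 cells after 5 h IL-6 exposure with compound.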

For assay [6], the target named is Glucocorticoid receptor (Homo sapiens) (UniProt P04150). In words: GR-GFP Redistribution (AID 450;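 active = compounds whose dose series gives a full or clear partial fitted curve of increased nuclear translocation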; note: potency is the fitted concentration of half-maximal effect). The settings on record: U2OS GR-GFP nuclear translocation, laser cytometry, 2 h.
Chain of Glucocorticoid receptor (Homo sapiens) (P04150 whole entry, looked up, the tested form may be a part): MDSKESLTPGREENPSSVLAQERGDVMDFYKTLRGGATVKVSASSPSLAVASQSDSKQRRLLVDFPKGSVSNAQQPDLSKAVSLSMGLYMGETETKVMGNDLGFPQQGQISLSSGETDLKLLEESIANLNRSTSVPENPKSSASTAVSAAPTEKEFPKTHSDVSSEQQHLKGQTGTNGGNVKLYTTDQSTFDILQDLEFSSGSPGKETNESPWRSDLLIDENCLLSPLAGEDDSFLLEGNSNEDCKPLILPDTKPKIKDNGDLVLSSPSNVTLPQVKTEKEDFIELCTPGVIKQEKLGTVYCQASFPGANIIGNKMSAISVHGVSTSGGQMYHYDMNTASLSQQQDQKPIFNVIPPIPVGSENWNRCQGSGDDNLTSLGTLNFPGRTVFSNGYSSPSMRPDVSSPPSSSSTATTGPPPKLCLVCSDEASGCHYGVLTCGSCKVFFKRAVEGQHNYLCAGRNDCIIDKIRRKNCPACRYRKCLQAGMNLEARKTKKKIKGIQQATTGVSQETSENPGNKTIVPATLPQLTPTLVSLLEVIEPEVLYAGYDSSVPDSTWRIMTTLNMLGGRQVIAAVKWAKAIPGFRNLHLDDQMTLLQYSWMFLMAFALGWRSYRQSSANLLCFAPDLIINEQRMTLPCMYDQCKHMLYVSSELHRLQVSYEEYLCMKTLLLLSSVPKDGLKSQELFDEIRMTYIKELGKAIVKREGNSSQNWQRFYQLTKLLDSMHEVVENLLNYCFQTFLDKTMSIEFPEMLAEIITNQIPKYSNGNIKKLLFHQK
Assay [7] shares this target. In words: GR-EFC Redistribution (AID 451; calls by dose curve; note: potency is the fitted concentration of half-maximal effect). The settings on record: CHO-K1 GR-EFC translocation, beta-gal luminescence, 2 h. The essentials: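 CHO-K1 cells stably expressing nuclear-localized β-gal enzyme acceptor and GR fused C-terminally to the enzyme donor fragment; ligand-driven nuclear translocation restores β-gal by complementation. Compounds titrated up to 46 uM final, 2 h at 37 °C; luminescence read.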

In assay [8] the target is Mitogen-activated protein kinase 10 (Mus musculus) (UniProt Q61831). In words: JNK3 AlphaScreen Assay (AID 530).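 Note: kinase came from lysate of stimulated human HepG2 cells; signal reports phosphorylation of biotinylated GST-cJun 1-79 at Ser73 with 10 µM ATP; % is set by controls: 0 for no effect and ±100 for the full control effect.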 The settings on record: JNK3 lysate, c-Jun phosphorylation; series mostly up to 11.4 µM. A digest of the protocol:
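Phosphorylation of biotinylated GST-cJun(1-79) at Ser73 is measured by AlphaScreen proximity luminescence. Enzyme is JNK3 in HepG2 lysates activated with interleukin-1beta and tumor necrosis factor alpha; ATP is 10 uM final.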

For assay [9], the target named is 3',5'-cyclic-AMP phosphodiesterase 4B (Homo sapiens) (UniProt Q07343). Description: qHTS Assay for Inhibitors of PDE-IV (AID 607; active = well fitted activation curve with a large enough effect in the main read-out, with a control signal flat, not every such curve was filed as active; note: % of control where 0% means no effect). The settings on record: HEK293 ACTOne CNG channel cells, membrane potential fluorescence; series mostly up to 22.9 µM. A digest of the protocol: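 HEK293 ACTOne cells with CNG channel (1000/well), endogenous PDE4; membrane potential dye, compounds up to 22.9 uM final. Fluorescence Ex 535/Em 590; RO 20-1724 (100 uM final) as reference.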
Chain of 3',5'-cyclic-AMP phosphodiesterase 4B (Homo sapiens) (Q07343 whole entry, looked up): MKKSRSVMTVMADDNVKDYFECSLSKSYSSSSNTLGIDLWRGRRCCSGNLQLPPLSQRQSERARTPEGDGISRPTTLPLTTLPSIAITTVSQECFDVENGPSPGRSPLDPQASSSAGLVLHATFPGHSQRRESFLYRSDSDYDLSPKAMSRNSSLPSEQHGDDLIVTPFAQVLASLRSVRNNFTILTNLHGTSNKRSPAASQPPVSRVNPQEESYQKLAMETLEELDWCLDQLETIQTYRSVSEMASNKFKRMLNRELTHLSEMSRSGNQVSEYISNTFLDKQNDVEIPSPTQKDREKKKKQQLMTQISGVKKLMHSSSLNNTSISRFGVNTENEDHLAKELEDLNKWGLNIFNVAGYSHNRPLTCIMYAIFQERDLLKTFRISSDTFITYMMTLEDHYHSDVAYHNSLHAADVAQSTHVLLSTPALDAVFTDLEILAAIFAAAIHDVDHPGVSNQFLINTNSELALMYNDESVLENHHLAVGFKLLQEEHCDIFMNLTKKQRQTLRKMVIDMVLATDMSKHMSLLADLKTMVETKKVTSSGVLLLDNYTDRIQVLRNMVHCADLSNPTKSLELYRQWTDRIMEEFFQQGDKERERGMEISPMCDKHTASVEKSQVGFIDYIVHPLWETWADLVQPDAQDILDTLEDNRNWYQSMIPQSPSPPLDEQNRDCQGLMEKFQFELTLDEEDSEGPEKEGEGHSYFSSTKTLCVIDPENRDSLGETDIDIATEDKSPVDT

The target in assay [10] is Cytochrome P450 2C19 (Homo sapiens) (UniProt P33261). Description: qHTS Assay for Inhibitors and Substrates of Cytochrome P450 2C19 (AID 899; active = well fitted inhibition curve with a large enough effect; note: nearly all actives have a fitted effect of over 60% in size; note: potency is the fitted concentration of half-maximal effect). The settings on record: recombinant CYP2C19, luciferin-H EGE luminescence; series mostly up to 11.4 µM. The essentials:
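Human CYP2C19 (5nM) with Luciferin-H EGE at 10uM (its KM) in 50mM KPO4 was preincubated with compound for 10 min at 37C. NADPH regeneration started a 60 min 37C reaction. Luciferin was read by luminescence, normalized to 57uM ketoconazole.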

The target in assay [11] is Cytochrome P450 2D6 (Homo sapiens) (UniProt P10635). Description: qHTS Assay for Inhibitors and Substrates of Cytochrome P450 2D6 (AID 891; active = well fitted inhibition curve with a large enough effect; note: nearly all actives have a fitted effect of over 60% in size; note: potency is the fitted concentration of half-maximal effect). The settings on record: recombinant CYP2D6, luciferin-ME EGE luminescence; series mostly up to 11.4 µM. The essentials: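 Luminescent read-out of luciferin formed by 5 nM human CYP2D6 demethylating 30 uM Luciferin-ME EGE (Km level) over 60 min at room temperature after NADPH regeneration addition. Data normalized to full inhibition by 1.43 uM quinidine.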
Chain of Cytochrome P450 2D6 (Homo sapiens) (P10635 whole entry, looked up): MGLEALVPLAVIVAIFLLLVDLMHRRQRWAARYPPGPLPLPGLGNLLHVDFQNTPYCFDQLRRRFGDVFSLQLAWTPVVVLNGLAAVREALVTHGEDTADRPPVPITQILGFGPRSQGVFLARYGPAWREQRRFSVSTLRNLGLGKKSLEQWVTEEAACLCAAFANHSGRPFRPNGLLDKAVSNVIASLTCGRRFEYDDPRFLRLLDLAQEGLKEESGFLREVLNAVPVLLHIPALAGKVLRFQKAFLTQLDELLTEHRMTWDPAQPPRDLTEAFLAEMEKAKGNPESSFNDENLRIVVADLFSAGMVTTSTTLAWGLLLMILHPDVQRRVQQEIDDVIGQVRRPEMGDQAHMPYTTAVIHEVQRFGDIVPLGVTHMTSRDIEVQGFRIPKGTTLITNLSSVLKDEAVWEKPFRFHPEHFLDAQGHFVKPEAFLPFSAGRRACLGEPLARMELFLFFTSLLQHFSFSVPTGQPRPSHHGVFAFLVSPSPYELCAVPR

Assay [12] in a line: qHTS Assay for Identification of Small Molecule Agonists for Hypoxia Response Element Signaling Pathway (AID 914; active = well fitted activation curve with a large enough effect in the signal ratio, with a control signal flat, not every such curve was filed as active; the % refers to the signal ratio; note: % of control where 0% means no effect). The settings on record: ME-180 (cervical carcinoma) HRE-bla reporter, beta-lactamase ratio, CoCl2, 17 h; activation: active compounds read high. The essentials:
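qHTS titration; ME-180 HRE-bla cells; EC50 CoCl2 co-treatment, 17 h at 37 degrees Celsius; CCF4 dye, ex 405nm, em 460nm and 530nm; %Activity from ratio; AC50.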

A number with no mark means an inactive call. Inconclusive results are not listed. Calls of active or inactive are those of the source. Unless noted, calls come from the whole dose curve; as a rule, active = well fitted curve in either direction with a large enough effect (not every such curve was filed as active); inconclusive = small, poorly fitted or top-dose-only effect, or another doubt; inactive = flat fitted curve, though single readings scatter.

Chain of Cytochrome P450 1A2 (Homo sapiens) (P05177 whole entry, looked up): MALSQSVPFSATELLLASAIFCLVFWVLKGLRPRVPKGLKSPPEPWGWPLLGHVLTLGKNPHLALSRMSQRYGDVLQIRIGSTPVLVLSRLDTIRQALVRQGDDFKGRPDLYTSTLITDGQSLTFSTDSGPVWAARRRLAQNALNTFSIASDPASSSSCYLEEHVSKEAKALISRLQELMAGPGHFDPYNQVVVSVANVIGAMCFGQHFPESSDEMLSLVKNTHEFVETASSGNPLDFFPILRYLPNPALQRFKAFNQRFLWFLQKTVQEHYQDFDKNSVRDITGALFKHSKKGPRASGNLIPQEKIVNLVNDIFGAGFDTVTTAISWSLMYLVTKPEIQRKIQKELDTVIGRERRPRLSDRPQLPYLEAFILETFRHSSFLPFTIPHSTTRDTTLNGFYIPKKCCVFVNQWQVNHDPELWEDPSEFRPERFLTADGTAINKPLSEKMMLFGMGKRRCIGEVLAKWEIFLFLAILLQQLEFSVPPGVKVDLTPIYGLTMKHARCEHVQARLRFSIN
Chain of Cytochrome P450 2C19 (Homo sapiens) (P33261 whole entry, looked up): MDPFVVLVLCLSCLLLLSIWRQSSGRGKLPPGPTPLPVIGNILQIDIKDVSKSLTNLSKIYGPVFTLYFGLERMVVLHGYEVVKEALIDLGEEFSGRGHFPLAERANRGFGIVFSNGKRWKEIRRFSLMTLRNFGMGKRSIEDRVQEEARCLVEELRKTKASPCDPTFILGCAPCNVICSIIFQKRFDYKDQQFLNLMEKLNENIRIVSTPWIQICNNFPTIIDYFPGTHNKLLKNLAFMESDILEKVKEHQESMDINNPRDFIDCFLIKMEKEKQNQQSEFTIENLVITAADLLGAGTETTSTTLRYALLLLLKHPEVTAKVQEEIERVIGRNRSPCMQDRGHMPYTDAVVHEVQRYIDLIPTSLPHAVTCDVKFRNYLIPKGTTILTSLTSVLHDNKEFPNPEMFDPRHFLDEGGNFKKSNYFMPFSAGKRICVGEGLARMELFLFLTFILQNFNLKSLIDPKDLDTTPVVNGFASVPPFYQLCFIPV

Regarding `CCCn1cnc2c(SCC(=O)O)nc(N)nc21`, the Potency in [1] is above 11.4 µM; in assay [6], above 46 µM; in [7], above 9.22 µM. For the same compound, the activity change, negative = inhibition was 0.287% in assay [2] and -8.4% in [4]. Moreover, the Potency entry in assay [3], in assay [8], in assay [9] and in [10] was “inactive” throughout. Also, the activity, negative = inhibition in assay [5] is -4.97%.
Turning to `O=C(O)CCCc1ccc2ccc3ccccc3c2c1`, the Potency in assay [1] was above 11.4 µM; in assay [3], 2 µM (active); in assay [6], above 46 µM; in assay [7] it was above 9.22 µM. For the same compound, the results for the activity change, negative = inhibition in [2] and in assay [4] were -11.1% and -6.89%, respectively. Also, the activity, negative = inhibition in assay [5] is -2.84%. Moreover, the Potency entry in assay [8], in assay [9], in assay [11] and in assay [10] was “inactive” in each case.
In the case of `C[C@H]1C[C@@H]2[C@H]3CCC4=CC(=O)C=C[C@@]4(C)[C@]3(Cl)[C@@H](Cl)C[C@]2(C)[C@]1(O)C(=O)COP(=O)(O)O`, the figures for the Potency in assay [1], in assay [6] and in assay [7] were above 11.4 µM, 0.0275 µM (active) and 7.37 µM (active), respectively. Moreover, the activity change, negative = inhibition in assay [2] was -4.94%; in assay [4], 9.07%. Moreover, the Potency entry in assay [3], in [8], in assay [9], in [11] and in [10] was “inactive” each time. In addition, the activity, negative = inhibition in assay [5] is 2.85%.
For `Oc1c(Br)cc(Br)cc1CN(Cc1cc(Br)cc(Br)c1O)C1CCCCC1`, the Potency in [1] was above 11.4 µM; in assay [3] it was 3.16 µM (active); in assay [6] it was above 46 µM; in [7], above 9.22 µM; in assay [11], 0.251 µM (active); in assay [10] it was 0.316 µM (active). Moreover, the activity change, negative = inhibition in assay [2] was 6.04%; in assay [4] it was 5.11%. Besides, in [5], the activity, negative = inhibition was -17.9%. Further, the Potency result in assay [8] and in assay [9] was “inactive” throughout.
As for `O=C(O)CC1(CC(=O)O)Nc2ccccc2SC1=O`, the Potency is above 11.4 µM in assay [1], above 46 µM in assay [6] and above 9.22 µM in assay [7]. Moreover, the activity change, negative = inhibition in [2] is -1.59%; in assay [3], 2% [at 2.29 µM]; in assay [4], 5.68%. For the same compound, the activity, negative = inhibition in [5] was 2.07%. Also, the Potency entry in assay [8], in assay [9] and in [10] was “inactive” in each case.
`O=C(N[C@@]1(C(=O)O)C[C@@H]1c1ccccc1)c1ccccc1`: the figures for the Potency in [1], in assay [6] and in assay [7] were above 11.4 µM, above 46 µM and above 9.22 µM, respectively. Moreover, the activity change, negative = inhibition is 7.86% in [2] and 18.8% in assay [4]. Also, the Potency entry in [3], in assay [8], in assay [9] and in assay [10] was “inactive” in each case. Moreover, the activity, negative = inhibition in [5] is 10.3%.
For `CC(C)(C)c1ccc(OCC(=O)O)c(Cl)c1`, the Potency was above 11.4 µM in assay [1], above 46 µM in assay [6] and above 9.22 µM in assay [7]. Also, the activity change, negative = inhibition in assay [2] is -2.54%; in assay [4] it was 10.5%. Moreover, the Potency entry in [3], in [8], in assay [9] and in assay [10] was “inactive” in each case. In assay [5], the activity, negative = inhibition is -5.16%.
As to `O=C(C[C@@H](c1ccccc1)N1CCCCC1)c1ccccc1`, the Potency in [1] is above 11.4 µM; in [3], 1.26 µM (active); in [6] it was above 46 µM; in assay [7] it was above 9.22 µM; in assay [10], 2.51 µM (active). Also, the activity change, negative = inhibition in [2] is 2.69%; in [4], 5.6%. Besides, in [5], the activity, negative = inhibition is -14.9%. For the same compound, the Potency entry in [8] and in assay [9] was “inactive” in each case.
Take `N=C(N)CCNC(=O)[C@@H]1CCC(N)=N1`: the Potency was above 11.4 µM in [1], above 46 µM in assay [6] and above 9.22 µM in [7]. The activity change, negative = inhibition in assay [2] is 4.22%; in assay [3], -3.4% [at 2.29 µM]; in assay [4] it was 3.47%. The activity, negative = inhibition in [5] was 1.16%. The Potency entry in assay [8], in assay [9] and in assay [10] was “inactive” in each case.
`Nc1ccn([C@H]2O[C@@H](COP(=O)(O)O)[C@@H](O)[C@H]2O)c(=O)n1`: the Potency is above 11.4 µM in assay [1], above 46 µM in assay [6] and above 9.22 µM in assay [7]. Besides, the activity change, negative = inhibition was 5.49% in [2] and 12.4% in assay [4]. For the same compound, the Potency result in [3], in [8], in assay [9] and in assay [10] was “inactive” throughout. Also, the activity, negative = inhibition in assay [5] is 4.03%.
Consider `Nc1ccc(S(=O)(=O)NCCS(=O)(=O)O)cc1`, for which the results for the Potency in [1], in assay [6] and in assay [7] were above 11.4 µM, above 46 µM and above 9.22 µM, respectively. For the same compound, the figures for the activity change, negative = inhibition in [2], in assay [3] and in assay [4] were -2.08%, -3.1% [at 2.29 µM] and 6.94%, respectively. The activity, negative = inhibition in [5] is -3.3%. Besides, the Potency entry in assay [8], in [9] and in assay [11] was “inactive” in each case. The activation in [12] was -1.31%.
Turning to `Oc1ccccc1C(Sc1nc2ccccc2s1)Sc1nc2ccccc2s1`, the Potency in assay [1] was above 11.4 µM; in [3] it was 1.26 µM (active); in [6], above 46 µM; in [7], above 9.22 µM; in assay [10], 3.16 µM (active). Further, the figures for the activity change, negative = inhibition in assay [2] and in [4] were 10.8% and 5.9%, respectively. Moreover, the activity, negative = inhibition in assay [5] is -11.5%. Moreover, the Potency result in [8] and in [9] was “inactive” throughout.
As for `O=C(O)C(Cc1cccs1)C(=O)O`, the Potency in assay [1] is above 11.4 µM; in assay [6], above 46 µM; in [7] it was above 9.22 µM. For the same compound, the activity change, negative = inhibition in assay [2] was 7.58%; in [3], -2.1% [at 2.29 µM]; in [4] it was 8.62%. Moreover, the activity, negative = inhibition in assay [5] was 0.541%. The Potency entry in assay [8], in assay [9] and in assay [10] was “inactive” each time.
Consider `N=C(c1ccc2ccccc2c1)c1ccccc1Cc1ccccc1`, for which the Potency in assay [1] was above 11.4 µM; in assay [3], 0.501 µM (active); in assay [6] it was above 46 µM; in assay [7] it was above 9.22 µM; in assay [10], 3.98 µM (active). Moreover, the activity change, negative = inhibition is 0.881% in [2] and -18% in assay [4]. Besides, the activity, negative = inhibition in assay [5] was -1.68%. Besides, the Potency result in assay [8] and in [9] was “inactive” throughout.
